From PubChem BioAssay come the findings set out here.

A short description of this test: resazurin metabolic signal in HepG2 cells – cell-based, resazurin fluorescence, 24 h, PK04 Diversity Set, profiling panel (AID 1172). Further: test concentration not given here. Conditions: HepG2 viability, higher = more signal. For orientation: Alamar Blue is a resazurin reagent that responds to reducing activity.
`C[C@@H]1NC(=O)[C@@H](C)COC(=O)[C@H](C)NC(=O)[C@@H](C)COC1=O`: the z-score worked out at 0.0907. In turn, `C[n+]1ccc(-c2ccc(CO)cc2)cc1` came in with a z-score of -0.557. For `O=C1C[C@@H](O)[C@@H](O)[C@@H]2[C@@H]3C(=O)N(C[C@@H]4CCCO4)C(=O)[C@@H]3CC[C@H]12` the value was -0.57. For `CCN1C(=O)[C@@H]2[C@H]3C(=CC[C@@H]2C1=O)C1(OCCCO1)[C@H]1O[C@H]1[C@H]3O` the value was -2.61. As to `COC(=O)C=CCCc1coc(C=CCNC(=O)OC)n1`, the z-score is -0.658. The result for `COC(=O)CC=C[C@@H](C)[C@@H](C=NO[C@@H](C)c1cn([C@H](CO)Cc2ccccc2)nn1)NS(=O)(=O)c1ccc(C)cc1` reads -1.21. For the compound `O=C(NN=C1C[C@@H](O)[C@@H](O)[C@@H]2[C@@H]3C(=O)N(C[C@@H]4CCCO4)C(=O)[C@@H]3CC[C@@H]12)OCc1ccccc1`, the z-score came to 0.0986.

Compound `CCOC(=O)C1=NO[C@@]2(C=C(Br)C3(OCCCO3)[C@H]3O[C@H]32)C1` gave a z-score of -0.68. `COCCNC(=O)OCC1CCCC2(CC(OC(=O)NCc3ccc4c(c3)OCO4)CC(CCC(=O)N[C@@H](C)C(=O)OC)O2)O1` (some centres not stated) showed a z-score of 0.752. For `COc1ccc(COC(=O)NN=C2C[C@@H](O)[C@@H](O)[C@@H]3[C@@H]4C(=O)N(c5ccc(F)cc5F)C(=O)[C@@H]4CC[C@H]23)cc1` the value was -0.238; for `CC(CCN1CCCc2nc(C)c(C)cc21)=NOC(C)CN1CCCCc2nc(C)c(C)cc21` (configuration not stated), -0.0007; for `COC(=O)CC=C[C@@H](C)[C@@H](C=NOCC[C@@H]1C=C[C@H](OC(C)=O)[C@@H](COC(C)=O)O1)OC`, -0.269. For `CC(CCN1CCCCc2nc(C)c(C)cc21)=NOC[C@@H](O)COCc1ccco1` the value was -0.862. The result for `CCOC(=O)[C@H](Cc1ccccc1)NC(=O)CCC1CC(OC(=O)NCc2cccc3ccccc23)CC2(CCCC(COC(=O)NCc3cccc(C(F)(F)F)c3)O2)O1` (some centres not stated) reads -0.256; that for `CCOC(=O)[C@H](CC(C)C)NC(=O)CCC1CC(OC(=O)NCCc2ccc(F)cc2)CC2(CCCC(COC(=O)NCCOc3ccccc3)O2)O1` (some centres not stated), -0.972.

Consider `COC(=O)[C@H]1[C@@H](O)[C@@]2(O)c3ccccc3O[C@@]2(c2ccccc2)[C@@H]1c1ccccc1`, for which the z-score is -0.314. `C#CCCCON=C1C[C@@H](O)[C@@H](O)[C@@H]2[C@@H]3C(=O)N(C(C)(C)C)C(=O)[C@@H]3CC[C@H]12`: the z-score is -0.375. The result for `CO[C@@H]1C=CCC(=O)N[C@@H](C)C(=O)OC[C@@H](OC)[C@H](C)CCCC(=O)OC[C@H]1C` reads 0.287; that for `CON=C[C@@H](C)[C@H](OCc1ccccc1)C(C)C`, -0.304.

For the compound `Cc1ccc(S(=O)(=O)n2c3ccccc3c3nnc(C(=O)c4ccccc4)nc32)cc1`, the z-score is -0.148. The result for `CC(C)CON=C1C[C@@H](O)[C@@H](O)[C@@H]2[C@@H]3C(=O)N(C4CCCCC4)C(=O)[C@@H]3CC[C@H]12` reads -0.451; that for `CO[C@@H]1COC(=O)CC=C[C@@H](C)[C@H](OC)COC(=O)[C@@H](C)COC(=O)CC=C[C@H]1C`, 0.225; that for `COC(=O)CC=C[C@@H](C)[C@@H](C=NO[C@@H](C)c1cn([C@H](CO)Cc2ccccc2)nn1)OC`, -0.849.

`COC(=O)CC=C[C@@H](C)[C@@H](C=NOC[C@@H](O)[C@H]1O[C@@H]2OC(C)(C)O[C@@H]2[C@H]1O)NS(=O)(=O)c1ccc(C)cc1`: the z-score is -0.687. Consider `COc1ccc(O[C@H]2C=C[C@@H](c3ccccc3)O[C@@H]2COC(=O)CCC(C)=NOC(C)CN2CCCc3nc(C)c(C)cc32)cc1` (some centres not stated), for which the z-score came out at 1.21.

For the compound `CCOC(=O)NN=C1C[C@@H](O)[C@@H](O)[C@@H]2[C@@H]3C(=O)N(Cc4ccc5c(c4)OCO5)C(=O)[C@@H]3CC[C@H]12`, the z-score came to 0.514. For `CC(C)=NO[C@H](C)c1cn([C@H](CO)Cc2ccccc2)nn1` the value was 0.0622; for `CCOC(=O)[C@H](CC(C)C)NC(=O)CCC1CC(OC(=O)NCc2cccc3ccccc23)CC2(CCCC(COC(=O)NCCOc3ccccc3)O2)O1` (some centres not stated), 0.329. For `CC(C)[C@@H](OCc1ccccc1)[C@H](C)C=NOC[C@@H](O)COCc1ccco1` the value was -0.314. For `CCOC(=O)[C@H](CC(C)C)NC(=O)CCC1CC(OC(=O)NCc2cccc3ccccc23)CC2(CCCC(COC(=O)NCCOC)O2)O1` (some centres not stated) the value was -0.0621; for `CON=C1[C@H]2CCn3c(=O)n(-c4ccccc4)c(=O)n3[C@H]2[C@H](O)[C@@H]2O[C@H]12`, 0.348. Consider `CO[C@@H]1COC(=O)CC=C[C@@H](C)[C@@H]2C=C[C@H](O)[C@@H](COC(=O)CC=C[C@H]1C)O2`, for which the z-score is 0.807.
